This is part of a sample that, as a whole, favours compounds with a hit. Of some 83,000 tested, about 20% had one in any assay.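 Interpretation: 100, growth as untreated; towards 0, rising growth inhibition; 0, no net growth; 0 to -100, cell death. Compounds scoring below 10 were considered active.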 Values without a mark were called inactive. Active and inactive are the calls of the source.
System: HL-60(TB) leukemia
Assay: NCI-60 one-dose screen, 48 h (100 = growth as untreated, 0 = no growth, -100 = all killed)
Details: 10 µM unless noted

First: CC(=O)CC(=O)c1ccccc1.[Cu+2]
Second: CC(=O)c1nc2ccccc2n1CCNC(N)=O
The growth of the first is lower: 67.2% for the first, 80.5% for the second.

Compared with CCOC(=O)CC[C@H](NC(=O)c1ccc(N(C)Cc2cnc3nc(N)nc(N)c3n2)c2ccccc12)C(=O)OCC, C#CCN(Cc1ccc2nc(N)[nH]c(=O)c2c1)c1ccc(C(=O)NC(CCC(=O)O)C(=O)O)cc1 (stereo not given) is higher in growth: 20.7% for the first, 43.6% for the second.

First: COc1cc(C(=O)N2CCN(c3cc4c(cc3F)c(=O)c(C(=O)NO)cn4C3CC3)CC2)cc(OC)c1OC
Second: CCc1nn2c(-c3ccc(Cl)cc3C)c(-c3cc(OC)c(OC)c(OC)c3)nc2s1
The growth of the first is higher: 101% for the first, 73.6% for the second.

Going from CC(C)[C@H](NC(=O)Cn1cc(C(=O)O)nn1)C(=O)O to COc1ccc2nc(-c3ccc(OC)c(OC)c3)cc(-c3nnc(SCC(=O)Nc4ccc(C(C)=O)cc4)o3)c2c1, the growth falls from 123% to 77.7%.

First: Cc1ccc(NC(=O)c2sc3nc4c(cc3c2N)C(=O)CCC4)cc1Cl
Second: Cc1ccc2sc3c(NCCN)nc4ccccc4c3c(=O)c2c1
The growth of the first is higher: 106% for the first, 53.3% for the second.

First: O=C(OCc1ccc2c(Cl)cc(Cl)c(O)c2n1)N1CCN(C(=O)c2cc3ccccc3[nH]2)CC1
Second: Clc1nccc2c(-c3csc(-c4c[nH]c5ccccc45)n3)c[nH]c12
The growth of the first is higher: 31% for the first, 29.4% for the second.

Going from Clc1ccc(/C=C2\CCCC3=C2N=C2SC=NN2C3c2ccc(Cl)cc2)cc1 (stereo not given) to O=S(=O)(c1ccccc1)N1CCCc2ccccc21, the growth rises from 91.1% to 103%.

Going from O=C(Nc1ccc(N=Nc2ccccc2)cc1)c1cccc2ccccc12 to c1ccc(CNc2nc(Nc3ccccc3)nc3ccccc23)cc1, the growth rises from 11.8% to 95.6%.

Compared with CC(=O)OC1CCC2(C)C(=CC3C4CCC(=O)C4(C)CCC32)C1 (stereo not given), C=C(C)[C@@H]1CC[C@]2(C)CC[C@]3(C)[C@H](CC[C@@H]4[C@@]5(C)CCCNC(C)(C)[C@@H]5CC[C@]43C)[C@@H]12 is lower in growth: 91% for the first, 35.7% for the second.

First: COc1ccccc1N1CCN(CC(O)COc2c(Br)c(Br)c(Br)c3c2OC(C)(C)C3)CC1 (stereo not given)
Second: CCOC(=O)c1c(C)nc2c(c1N)CC(=O)N2Cc1ccc(F)cc1
The growth of the first is lower: 10.3% for the first, 83.5% for the second.

Compared with CO[C@H](C(=O)[C@@H](O)[C@@H](C)O)[C@@H]1Cc2cc3cc(O[C@H]4C[C@@H](O[C@H]5C[C@@H](O)[C@H](O)C(C)O5)[C@H](O)C(C)(O)O4)cc(O)c3c(O)c2C(=O)[C@H]1O[C@H]1C[C@@H](O[C@H]2C[C@@H](O[C@H]3C[C@@H](OC)[C@H](O)C(C)O3)[C@@H](O)C(C)O2)[C@H](O)C(C)O1 (stereo not given in full), COC1/C=C\OC2(C)Oc3c(C)c(O)c4c(O)c(c(CN(C)CCO)c(O)c4c3C2=O)NC(=O)/C(C)=C\C=C/C(C)C(O)C(C)C(O)C(C)C(OC(C)=O)C1C (stereo not given) is higher in growth: 71% for the first, 114% for the second.

Going from O=C1/C=C/[C@@H](O)[C@@H]2C[C@@H](O)C[C@H]2/C=C/CCC[C@@H](C(F)(F)F)O1 to CN(C)/C=C1\SC(=Nc2ccc(Cl)cc2)NC1=O, the growth falls from 104% to 99.5%.

Going from COc1cc(NCc2ccc3nc(N)nc(N)c3c2C)cc(OC)c1OC (tested in a mixture with another compound) to COc1ccc(-c2cc(-c3ccc(N(C)C)cc3)nc(NC(=O)c3ccncc3)n2)cc1, the growth rises from 25.7% to 113%.

Going from NC(=Nc1ccccc1)SCCCCSC(N)=Nc1ccccc1 to CCOC1=C(Cl)C(=O)C(OCC)=C(Cl)C1=O, the growth falls from 79.5% to 52.3%.

In the case of CC(CCN1CCN(CCC(C)CC(C)(C)C)C1CC(C)CC(C)(C)C)CC(C)(C)C (stereo not given), the growth is reported as 97.8%.

In the case of COc1cc(C(=O)N/N=C/c2ccc(N(C)C)cc2)cc(OC)c1OC, the growth is reported as -20% (active).
O=C(Nc1cccc(-c2ccc(Cl)c(C(F)(F)F)c2)c1)C1CCN(Cc2cccc3cccnc23)CC1 was tested, and the growth was -53.9% (active).
In the case of CCOC(=S)Sc1ccc([N+](=O)[O-])cc1[N+](=O)[O-], the growth is reported as -25.6% (active).
For Clc1ccccc1[C@@H]1C[C@@H]2Cc3cc(Br)c4ccccc4c3N1O2, the growth was 7.98% (active).
N=C(N)c1ccc(-c2ccc(-c3ccc(Cl)c(Cl)c3)s2)nc1 was tested, and the growth was -43.9% (active).
With O=C(/C=C/c1ccco1)c1ccc(Nc2ccnc3cc(Cl)ccc23)cc1 the growth was 6.28% (active).
COc1ccc(/C=C(\C#N)c2cc3ccccc3n2C)cc1 was tested, and the growth was 0.415% (active).
For O=C(/C=C/C12c3ccccc3C(c3ccccc31)C1C(=O)NC(=O)C12)c1ccc(F)cc1 (stereo not given), the growth was -19.5% (active).
In the case of COc1cccc(/C=C2\COc3ccc(-c4ccccc4)cc3C2=O)c1, the growth is reported as -47% (active).
With Cc1nc2ccccc2c(/C=C/c2ccc(Cl)cc2)c1C(=O)/C=C/c1ccc(C(F)(F)F)cc1 the growth was -37% (active).
With COC12C=C/C(=C(/C(=O)OCc3ccncn3)C(=O)CCCCCCCCC3(OC)C=C/C(=C(/C(=O)OCc4ccncn4)C(=O)CCCCCCCC1)O3)O2 the growth was -17.1% (active).

From PubChem BioAssay (NCI)
